{"source": "the supplement of paper PMC8728848", "experiment_in_all_cases": "glycan array binding signal (z-score within array); higher = stronger binding", "conditions_in_all_cases": "glycan notation: IUPAC condensed, linker removed", "key": {"Fuc(a1-2)Gal": {"target": "Fuc(a1-2)Gal", "method_in_brief": "(§1)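 From the Consortium for Functional Glycomics database, 3228 arrays were curated, keeping only those whose protein sequence was available. Binding is given as a within-array Z-score averaged across arrays sharing a protein sequence and across linkers. Negative Z-scores can be read as non-binding.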"}, "[1]": {"target": "Fuc(a1-2)Gal(b1-3)GalNAc(a1-3)[Fuc(a1-2)]Gal(b1-4)GlcNAc", "method_in_brief": "as §1"}, "[2]": {"target": "Fuc(a1-2)Gal(b1-3)[Fuc(a1-4)]GlcNAc(b1-3)[Gal(b1-4)GlcNAc(b1-6)]Gal(b1-4)Glc", "method_in_brief": "as §1"}, "[3]": {"target": "Fuc(a1-2)Gal(b1-4)GlcNAc(b1-2)Man(a1-3)[Fuc(a1-2)Gal(b1-4)GlcNAc(b1-2)Man(a1-6)]Man(b1-4)GlcNAc(b1-4)[Fuc(a1-6)]GlcNAc", "method_in_brief": "as §1"}, "[4]": {"target": "Fuc(a1-2)Gal(b1-4)GlcNAc(b1-3)[Fuc(a1-3)[Gal(b1-4)]GlcNAc(b1-6)]Gal(b1-4)Glc", "method_in_brief": "as §1"}, "[5]": {"target": "Fuc(a1-2)Gal(b1-4)GlcNAc(b1-6)GalNAc", "method_in_brief": "as §1"}, "[6]": {"target": "Fuc(a1-2)Gal(b1-4)[Fuc(a1-3)]GlcNAc(b1-2)Man(a1-3)[Fuc(a1-2)Gal(b1-4)[Fuc(a1-3)]GlcNAc(b1-2)Man(a1-6)]Man(b1-4)GlcNAc(b1-4)[Fuc(a1-6)]GlcNAc", "method_in_brief": "as §1"}, "[7]": {"target": "Fuc(a1-2)[Gal(a1-3)]Gal(b1-3)GlcNAc(b1-2)Man(a1-3)[Fuc(a1-2)[Gal(a1-3)]Gal(b1-3)GlcNAc(b1-2)Man(a1-6)]Man(b1-4)GlcNAc(b1-4)GlcNAc", "method_in_brief": "as §1"}, "[8]": {"target": "Fuc(a1-2)[Gal(a1-3)]Gal(b1-3)GlcNAc(b1-6)GalNAc", "method_in_brief": "as §1"}, "[9]": {"target": "Fuc(a1-2)[Gal(a1-3)]Gal(b1-4)GlcNAc", "method_in_brief": "as §1"}, "[10]": {"target": "Fuc(a1-2)[GalNAc(a1-3)]Gal(b1-4)GlcNAc(b1-2)Man(a1-3)[Fuc(a1-2)[GalNAc(a1-3)]Gal(b1-4)GlcNAc(b1-2)Man(a1-6)]Man(b1-4)GlcNAc(b1-4)[Fuc(a1-6)]GlcNAc", "method_in_brief": "as §1"}, "[11]": {"target": "Fuc(a1-2)[GalNAc(a1-3)]Gal(b1-4)[Fuc(a1-3)]GlcNAc(b1-3)GalNAc", "method_in_brief": "as §1"}, "[12]": {"target": "Fuc(a1-3)[Gal(b1-4)]GlcNAc(b1-6)GalNAc", "method_in_brief": "as §1"}, "[13]": {"target": "Gal(a1-3)Gal(b1-4)GlcNAc(b1-2)Man", "method_in_brief": "as §1"}, "[14]": {"target": "Gal(b1-3)GalNAc(b1-4)Gal(b1-4)Glc", "method_in_brief": "as §1"}, "[15]": {"target": "Gal(b1-3)[Neu5Ac(b2-6)]GalNAc", "method_in_brief": "as §1"}, "Gal(b1-4)GlcNAc(b1-2)Man": {"target": "Gal(b1-4)GlcNAc(b1-2)Man", "method_in_brief": "as §1"}, "[16]": {"target": "Gal(b1-4)GlcNAc(b1-2)Man(a1-3)[Gal(b1-4)GlcNAc(b1-2)Man(a1-6)]Man(b1-4)GlcNAc(b1-4)[Fuc(a1-6)]GlcNAc", "method_in_brief": "as §1"}, "[17]": {"target": "Gal(b1-4)GlcNAc(b1-2)[Gal(b1-4)GlcNAc(b1-4)]Man(a1-3)[Gal(b1-4)GlcNAc(b1-2)[Gal(b1-4)GlcNAc(b1-6)]Man(a1-6)]Man(b1-4)GlcNAc(b1-4)GlcNAc", "method_in_brief": "as §1"}, "[18]": {"target": "Gal(b1-4)GlcNAc(b1-2)[Gal(b1-4)GlcNAc(b1-6)]Man(a1-6)[Gal(b1-4)GlcNAc(b1-2)Man(a1-3)]Man(b1-4)GlcNAc(b1-4)[Fuc(a1-6)]GlcNAc", "method_in_brief": "as §1"}, "[19]": {"target": "Gal(b1-4)GlcNAc(b1-3)Gal(b1-4)GlcNAc(b1-2)Man(a1-3)[Gal(b1-4)GlcNAc(b1-3)Gal(b1-4)GlcNAc(b1-2)Man(a1-6)]Man(b1-4)GlcNAc(b1-4)[Fuc(a1-6)]GlcNAc", "method_in_brief": "as §1"}, "[20]": {"target": "Gal(b1-4)GlcNAc(b1-3)Gal(b1-4)GlcNAc(b1-2)[Gal(b1-4)GlcNAc(b1-3)Gal(b1-4)GlcNAc(b1-6)]Man(a1-6)[Gal(b1-4)GlcNAc(b1-3)Gal(b1-4)GlcNAc(b1-2)Man(a1-3)]Man(b1-4)GlcNAc(b1-4)[Fuc(a1-6)]GlcNAc", "method_in_brief": "as §1"}, "[21]": {"target": "Gal(b1-4)GlcNAc(b1-3)Gal(b1-4)GlcNAc(b1-3)Gal(b1-4)GlcNAc(b1-2)[Gal(b1-4)GlcNAc(b1-3)Gal(b1-4)GlcNAc(b1-3)Gal(b1-4)GlcNAc(b1-6)]Man(a1-6)[Gal(b1-4)GlcNAc(b1-3)Gal(b1-4)GlcNAc(b1-3)Gal(b1-4)GlcNAc(b1-2)Man(a1-3)]Man(b1-4)GlcNAc(b1-4)[Fuc(a1-6)]GlcNAc", "method_in_brief": "as §1"}, "[22]": {"target": "Gal(b1-4)GlcNAc(b1-3)Gal(b1-4)GlcNAc(b1-3)Gal(b1-4)GlcNAc(b1-3)Gal(b1-4)GlcNAc(b1-2)Man(a1-3)[Gal(b1-4)GlcNAc(b1-3)Gal(b1-4)GlcNAc(b1-3)Gal(b1-4)GlcNAc(b1-3)Gal(b1-4)GlcNAc(b1-2)Man(a1-6)]Man(b1-4)GlcNAc(b1-4)GlcNAc", "method_in_brief": "as §1"}, "[23]": {"target": "Gal(b1-4)GlcNAc(b1-3)Gal(b1-4)GlcNAc(b1-3)Gal(b1-4)GlcNAc(b1-3)Gal(b1-4)GlcNAc(b1-2)[Gal(b1-4)GlcNAc(b1-3)Gal(b1-4)GlcNAc(b1-3)Gal(b1-4)GlcNAc(b1-3)Gal(b1-4)GlcNAc(b1-6)]Man(a1-6)[Gal(b1-4)GlcNAc(b1-3)Gal(b1-4)GlcNAc(b1-3)Gal(b1-4)GlcNAc(b1-3)Gal(b1-4)GlcNAc(b1-2)Man(a1-3)]Man(b1-4)GlcNAc(b1-4)[Fuc(a1-6)]GlcNAc", "method_in_brief": "as §1"}}, "note": "Only a selection was taken, and the strongest signals are over-represented in it overall.", "data": [{"binder": "ECL (Erythrina cristagalli), Q6YD91 (protein) VETISFSFSEFEPGNNDLTLQGAAIITQSGVLQLTKINQNGMPAWDSTGRTLYTKPVHIWDMTTGTVASFETRFSFSIEQPYTRPLPADGLVFFMGPTKSKPAQGYGYLGVFNNSKQDNSYQTLAVEFDTFSNPWDPPQVPHIGIDVNSIRSIKTQPFQLDNGQVANVVIKYDASSKILLAVLVYPSSGAIYTIAEIVDVKQVLPEWVDVGLSGATGAQRDAAETHDVYSWSFHASLPETND", "values": [{"measurement": "glycan array binding signal (z-score)", "setting": "Fuc(a1-2)Gal", "value": -0.188}, {"measurement": "glycan array binding signal (z-score)", "setting": "[1]", "value": -0.443}, {"measurement": "glycan array binding signal (z-score)", "setting": "[2]", "value": -0.094}, {"measurement": "glycan array binding signal (z-score)", "setting": "[3]", "value": -0.031}, {"measurement": "glycan array binding signal (z-score)", "setting": "[4]", "value": 0.053}, {"measurement": "glycan array binding signal (z-score)", "setting": "[5]", "value": -0.165}, {"measurement": "glycan array binding signal (z-score)", "setting": "[6]", "value": -0.185}, {"measurement": "glycan array binding signal (z-score)", "setting": "[7]", "value": -0.173}, {"measurement": "glycan array binding signal (z-score)", "setting": "[8]", "value": -0.206}, {"measurement": "glycan array binding signal (z-score)", "setting": "[9]", "value": -0.306}, {"measurement": "glycan array binding signal (z-score)", "setting": "[10]", "value": -0.274}, {"measurement": "glycan array binding signal (z-score)", "setting": "[11]", "value": 0.775}, {"measurement": "glycan array binding signal (z-score)", "setting": "[12]", "value": 0.251}, {"measurement": "glycan array binding signal (z-score)", "setting": "[13]", "value": -0.116}, {"measurement": "glycan array binding signal (z-score)", "setting": "[14]", "value": -0.141}, {"measurement": "glycan array binding signal (z-score)", "setting": "[15]", "value": -0.546}, {"measurement": "glycan array binding signal (z-score)", "setting": "Gal(b1-4)GlcNAc(b1-2)Man", "value": -0.311}, {"measurement": "glycan array binding signal (z-score)", "setting": "[16]", "value": 0.114}, {"measurement": "glycan array binding signal (z-score)", "setting": "[17]", "value": 4.03}, {"measurement": "glycan array binding signal (z-score)", "setting": "[18]", "value": 5.09}, {"measurement": "glycan array binding signal (z-score)", "setting": "[19]", "value": 4.13}, {"measurement": "glycan array binding signal (z-score)", "setting": "[20]", "value": 6.18}, {"measurement": "glycan array binding signal (z-score)", "setting": "[21]", "value": 5.28}, {"measurement": "glycan array binding signal (z-score)", "setting": "[22]", "value": 3.58}, {"measurement": "glycan array binding signal (z-score)", "setting": "[23]", "value": 5.63}]}]}
